Shown are actives, neighbours in structure and some others; about 2.9% of the full set was active somewhere.
SKN-1 inh – C. elegans SKN-1 inhibition | C. elegans VP596 Pgst-4::GFP/RFP ratio, acrylamide-induced, 24 h | 360,000 compounds, 0.49% hits | inhibition, % at 21.8 µM;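 active means interference check ratio from 0.5 to 1.5 plus GFP to RFP signal ratio inhibition reaching or exceeding a fixed threshold, cut at about 30% in these data, passing the limit was not always enough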
EP2 antag – blocks the human prostaglandin E2 receptor EP2. P43116. C6 glioma cells expressing human EP2, cAMP TR-FRET; cells stimulated with saturating PGE2. inhibition, % at 25 µM. 260,000 compounds, 0.52% hits;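 active means percent inhibition above 40 after rounding to a whole number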;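 further: rat C6 glioma host cells with rolipram phosphodiesterase inhibitor present; the protocol text gives 20 µM as final concentration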
Target sequence (P43116 whole entry, looked up): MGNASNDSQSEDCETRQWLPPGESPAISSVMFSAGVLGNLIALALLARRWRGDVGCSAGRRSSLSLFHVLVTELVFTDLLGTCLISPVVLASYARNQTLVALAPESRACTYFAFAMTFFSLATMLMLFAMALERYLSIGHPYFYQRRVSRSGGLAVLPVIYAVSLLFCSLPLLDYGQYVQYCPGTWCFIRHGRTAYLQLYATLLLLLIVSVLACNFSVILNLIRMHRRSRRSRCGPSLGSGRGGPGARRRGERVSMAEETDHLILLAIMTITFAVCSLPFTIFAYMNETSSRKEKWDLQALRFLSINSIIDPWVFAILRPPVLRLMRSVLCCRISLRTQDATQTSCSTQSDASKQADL
NR1D1 modulator – Rev-erb alpha (human) modulation; Rev-erbα–FITC-DNA binding, fluorescence polarization, 90 min; 370,000 compounds, 0.79% hits; activity, % at 10 µM; P20393;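 active means activity above about 14%, limit read from the data; passing the limit was not always enough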;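 further: 0% = DMSO wells with 35 nM protein and 100% = DMSO wells with 750 nM protein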
RAM inhibit – yeast RAM network inhibition; inhibition, % at 50 µM; 190,000 compounds, 1.8% hits; S. cerevisiae dse1pr::URA3 reporter, 5-FOA growth OD615, 2 d; analog-sensitive cbk1-as2 kinase mutant strain;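 active means inhibition above a set limit, 3 SD over mean compound inhibition, cut at about 8.4% in these data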;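 further: 0% = DMSO-only wells with no growth and 100% = 10 µM 1-NA-PP1 full growth; inhibition rescues growth on 5-FOA so higher OD means more RAM inhibition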
PG9 binder – small molecules binding HIV-1 gp120 antibody PG9; TR-FRET gp120-PG9 antibody binding; inhibition, % at 6.7 µM; 360,000 compounds, 0.43% hits; in the data active means inhibition above about 8.5%
EP2 mod – modulators of human EP2 prostaglandin E2 receptor; P43116; EP2-expressing cells, cAMP HTRF FRET, PGE2 co-stimulation; induction, % at 25 µM; 260,000 compounds, 0.83% hits;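 active means compounds whose cAMP rise, as percent of the full-agonist control response, exceeds 60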;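 further: rat C6 glioma line stably carrying human EP2 under a CMV promoter; the protocol text gives 20 µM as final concentration; 100% = response of wells given 1 µM PGE2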
Rev-erbA confirm – confirmation of modulators of human Rev-erb alpha DNA binding; activation, % at 25 µM; Rev-erb alpha FITC-DNA binding, fluorescence polarization, 90 min; shares compounds with NR1D1 modulator; 3,000 compounds, 61% hits; AID 1259319;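 active means activation at or above a set limit, or at least 3 SD above the negative control mean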;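 further: 0% = 35 nM protein with DMSO and 100% = 750 nM protein high control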
RORg DNA counter – counter-screen for Rev-erb alpha modulators: RORgamma DNA binding; shares compounds with NR1D1 modulator; purified RORgamma protein-FITC-DNA binding, fluorescence polarization; IC50, µM; 910 compounds, 8% hits; AID 1259320;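 active means Compounds whose fitted half-maximal concentration for disrupting protein-DNA binding is below 10 micromolar; the record names Rev-erb in its text, so the target is in doubt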
An asterisk follows results filed as active; i = inactive; . = no result given.

SMILES	SKN-1 inh	EP2 antag	NR1D1 modulator	RAM inhibit	PG9 binder	EP2 mod	Rev-erbA confirm	others
CN(C)c1ccc(N=Nc2ccccc2C(=O)OCC(=O)N2CCCCCC2)cc1	22	3	27*	1	-2	-6	35*	RORg DNA counter=>40
COc1ccc(-c2ccc(C#N)c(SCC(=O)OCc3ccccc3)n2)cc1OC	-7	16	5	3	2	29	.
CCCc1nc2sc3c(=O)n(N)cnc3c2c2c1CCCC2	9	11	37*	2	-3	-33	15
O=C(CSc1ccc(Cl)cc1)N1CCC(c2nc3ccccc3s2)CC1	22	14	2	5	0	-47	.
Cc1cccc(Cn2c(Sc3nccc(C)n3)nc3c2c(=O)[nH]c(=O)n3C)c1	.	2	.	.	.	-26	.
COC(=O)C1=NN(c2ccccc2)C2(S1)S/C(=C\c1ccccc1)C(=O)N2c1ccccc1 (stereo not drawn)	-3	12	5	6	-1	11	.
CCN(CC)C(=O)Cn1ncc2c3sc(C)cc3n(CC)c2c1=O	.	.	.	.	.	-16	.
Cc1ccc(-c2cc(N)c(=O)n(CC(=O)NCC3CCCCC3)n2)s1	.	8	.	.	.	-121	.
O=C(c1ccccc1)n1ccc2ccc(-c3ccc4ccn(C(=O)c5ccccc5)c4c3)cc21	.	.	-3	.	.	.	.
Cc1cc(N2CCN(C(=O)OC(C)(C)C)C[C@H]2C)ccc1Br	.	.	15*	.	-1	.	4
O=S(=O)(NCC1CCCO1)c1ccc(S(=O)(=O)N(Cc2cccs2)C2CC2)cc1 (stereo not drawn)	.	9	.	.	.	-66	.
O=C(Oc1ccc2c(-c3ccccc3)cc(=O)oc2c1)c1cccs1	-2	2	-2	4	1	24	.
CNc1oc(-c2ccc(F)cc2)nc1S(=O)(=O)c1ccccc1	2	.	34*	.	5	.	2
CC(CNC(=O)C1CCN(c2nc3ccccc3n2C)CC1)c1ccccc1 (stereo not drawn)	.	6	.	.	.	-13	.
COc1ccc(C(O)CN2CCC3(CC2)CC(O)c2ccccc2O3)cc1OC (stereo not drawn)	.	8	.	.	.	-12	.
Cc1ccc2cc(C#N)c(SCC(=O)N3CCCc4ccccc43)nc2c1	10	9	60*	2	-2	17	44*	RORg DNA counter=>40
Cc1ccc2cc(CN(C(=O)Nc3ccccc3Cl)C3CCCCC3)c(=O)[nH]c2c1	.	7	.	.	.	-3	.
Cc1ccc(NC(=O)C2(C)CCN2C(=O)c2ccccc2CCc2ccccc2)cc1C (stereo not drawn)	5	.	7	.	-2	.	.
COC(=O)c1ccc(NC(=O)c2ccc3c(c2)C(=O)N(C)C3=O)cc1	2	.	52*	.	-1	.	34*	RORg DNA counter=>40
O=S(=O)(c1ccc2nc(N3CCN(c4ccc(F)cc4)CC3)ccc2c1)N1CCCCC1	21	.	37*	.	-1	.	27*
CCCCn1c(=O)[nH]c(=O)c2c1nc(-c1ccc(OCCC)c(OCC)c1)n2C	2	4	21*	.	0	5	-6
O=C(Nc1nccs1)c1ccc(CSc2ncccn2)cc1	.	6	.	.	.	-56	.
COc1ccc(-n2c3c(cc(C(=O)NCC(=O)c4ccccc4)c2=O)C(=O)CC(C)(C)C3)cc1	3	.	19*	.	0	.	8
COc1ccc(-c2cn(-c3ccc(C)cc3C)c(=S)[nH]2)cc1OC	4	.	23*	.	1	.	-2
Cc1ccc(C(=O)NNC(=O)CSc2nc3sc4c(c3c(=O)n2C)CCCC4)cc1	.	6	.	.	.	-23	.
SMILES	SKN-1 inh	EP2 antag	NR1D1 modulator	RAM inhibit	PG9 binder	EP2 mod	Rev-erbA confirm	others
COc1ccc(CN2C(=O)c3cccc4cccc(c34)C2=O)cc1	-1	7	23*	.	0	2	15*
Cc1oc2c(C)c(O)ccc2c(=O)c1-c1ccc2ccccc2n1	7	5	23*	3	3	8	20*
CC(C)Nc1nc(-c2cccnc2)nc(-c2ccccc2)c1C#N	25	.	23*	.	0	.	1
CCOc1ccccc1N=Cc1c(O)c2ccccc2oc1=O	-7	.	36*	.	2	.	10
O=C(CSc1ncnc2sc3c(c12)CCCC3)N1CCCCC1	.	16	.	.	.	-119	.
O=C(CCSc1nc(-c2ccco2)cc(C(F)(F)F)n1)NCc1ccccn1	1	8	-1	1	-1	-26	.
CCOc1ccccc1C1Nc2ccc(C)cc2-c2cc(C)nn21 (stereo not drawn)	.	9	.	.	.	31	.
Clc1ccc(OCc2nn3c(-c4ccccc4)nnc3s2)c(Cl)c1	8	8	26*	1	1	27	35*
COc1ccccc1NC(=O)Cn1c(=O)n(-c2ccccc2)c(=O)c2oc3ccccc3c21	1	9	20*	2	-1	17	23*
COc1ccc(-n2nc(C(=O)NCC(=O)Nc3cc(Cl)c(OC)cc3OC)c3ccccc3c2=O)cc1	-1	.	53*	.	1	.	50*	RORg DNA counter=>40
C=CCCCOc1ccc(C(=O)O)cc1	-3	11	-3	0	0	5	.
O=C(CSc1nnc(-c2ccc(Cl)cc2)n1-c1ccccc1)Nc1ccc(Oc2ccccc2)cc1	.	.	22*	.	.	.	10
CCN(Cc1cc2cc(C)ccc2[nH]c1=O)C(=O)c1ccccc1F	.	14	.	.	.	-60	.
COc1ccc(-c2cc(-c3ccc(OC)cc3)c(C#N)c(SC)n2)cc1	-4	30	108*	5	3	-6	52*	RORg DNA counter=>40
OCC[n+]1ccc(/C=C/c2c[nH]c3ccccc23)cc1	-25	13	161*	1	-16	-9	144*	RORg DNA counter=i
CCNc1nc(CC)nc2c1oc1ccccc12	12	6	0	0	-1	-5	.
COc1ccc(-c2noc(-c3ccccc3C(=O)Nc3cccnc3)n2)cc1OC	9	14	5	2	0	17	.
O=C(NN1C(=O)/C(=C/c2ccc(O)cc2)SC1=S)c1cccc(O)c1	-4	.	27*	.	-3	.	16
O=C(NCc1ccc(F)cc1)c1cc(-c2ccccn2)nc2ccc(S(=O)(=O)N3CCOCC3)cc12	5	.	18*	.	0	.	19*
Cc1ccc(NC(=O)CCn2nnc3ccccc32)cc1	5	3	5	2	-1	1	.
COc1cc(/C=C/c2noc(-c3ccccc3O)n2)cc(OC)c1OC	-2	15	51*	4	0	-2	25*
CCOc1ccc(NC(=O)Cn2cc(C(C)=O)c3ccccc32)cc1	8	11	29*	.	-2	-36	13
